In ChEMBL document CHEMBL2218924, “A broad activity screen in support of a chemogenomic map for kinase signalling research and drug discovery” (Biochem J, 2013):

Key:
[1] = target: Mitogen-activated protein kinase 10 (Homo sapiens) (UniProt P53779); settings: at 1 µM
[2] = target: Mitogen-activated protein kinase 10 (Homo sapiens) (UniProt P53779); settings: at 10 µM
[3] = target: Vascular endothelial growth factor receptor 2 (Homo sapiens) (UniProt P35968); settings: at 1 µM
[4] = target: Vascular endothelial growth factor receptor 2 (Homo sapiens) (UniProt P35968); settings: at 10 µM
[5] = target: Mitogen-activated protein kinase 8 (Homo sapiens) (UniProt P45983); settings: at 1 µM
[6] = target: Mitogen-activated protein kinase 8 (Homo sapiens) (UniProt P45983); settings: at 10 µM
[7] = target: Mitogen-activated protein kinase 9 (Homo sapiens) (UniProt P45984); settings: at 1 µM
[8] = target: Mitogen-activated protein kinase 9 (Homo sapiens) (UniProt P45984); settings: at 10 µM
[9] = target: LIM domain kinase 1 (Homo sapiens) (UniProt P53667); settings: at 1 µM
[10] = target: LIM domain kinase 1 (Homo sapiens) (UniProt P53667); settings: at 10 µM

Sequence of Mitogen-activated protein kinase 9 (Homo sapiens) (P45984 whole entry, looked up, the tested form may be a part): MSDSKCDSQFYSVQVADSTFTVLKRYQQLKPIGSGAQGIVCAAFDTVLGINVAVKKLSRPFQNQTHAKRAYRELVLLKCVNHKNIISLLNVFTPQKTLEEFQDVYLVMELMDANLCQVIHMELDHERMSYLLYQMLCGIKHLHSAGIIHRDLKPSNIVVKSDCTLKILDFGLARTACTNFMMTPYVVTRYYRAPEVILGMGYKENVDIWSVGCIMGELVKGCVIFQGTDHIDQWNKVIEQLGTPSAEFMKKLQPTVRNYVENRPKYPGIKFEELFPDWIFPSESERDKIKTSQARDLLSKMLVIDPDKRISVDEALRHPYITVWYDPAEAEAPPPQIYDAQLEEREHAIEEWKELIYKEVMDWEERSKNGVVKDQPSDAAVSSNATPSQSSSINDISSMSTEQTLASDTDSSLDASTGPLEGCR
Sequence of Mitogen-activated protein kinase 8 (Homo sapiens) (P45983 whole entry): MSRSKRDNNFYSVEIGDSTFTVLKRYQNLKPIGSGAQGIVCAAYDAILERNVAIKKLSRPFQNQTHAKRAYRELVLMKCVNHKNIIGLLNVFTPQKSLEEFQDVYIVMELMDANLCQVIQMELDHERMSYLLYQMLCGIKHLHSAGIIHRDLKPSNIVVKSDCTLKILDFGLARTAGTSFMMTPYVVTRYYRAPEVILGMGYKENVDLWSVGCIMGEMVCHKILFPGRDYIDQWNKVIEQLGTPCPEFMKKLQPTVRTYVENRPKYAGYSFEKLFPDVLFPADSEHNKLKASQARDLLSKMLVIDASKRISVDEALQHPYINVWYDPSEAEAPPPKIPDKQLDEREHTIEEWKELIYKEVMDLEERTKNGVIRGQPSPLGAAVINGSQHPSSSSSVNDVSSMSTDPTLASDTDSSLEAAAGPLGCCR
Sequence of Vascular endothelial growth factor receptor 2 (Homo sapiens) (P35968 whole entry): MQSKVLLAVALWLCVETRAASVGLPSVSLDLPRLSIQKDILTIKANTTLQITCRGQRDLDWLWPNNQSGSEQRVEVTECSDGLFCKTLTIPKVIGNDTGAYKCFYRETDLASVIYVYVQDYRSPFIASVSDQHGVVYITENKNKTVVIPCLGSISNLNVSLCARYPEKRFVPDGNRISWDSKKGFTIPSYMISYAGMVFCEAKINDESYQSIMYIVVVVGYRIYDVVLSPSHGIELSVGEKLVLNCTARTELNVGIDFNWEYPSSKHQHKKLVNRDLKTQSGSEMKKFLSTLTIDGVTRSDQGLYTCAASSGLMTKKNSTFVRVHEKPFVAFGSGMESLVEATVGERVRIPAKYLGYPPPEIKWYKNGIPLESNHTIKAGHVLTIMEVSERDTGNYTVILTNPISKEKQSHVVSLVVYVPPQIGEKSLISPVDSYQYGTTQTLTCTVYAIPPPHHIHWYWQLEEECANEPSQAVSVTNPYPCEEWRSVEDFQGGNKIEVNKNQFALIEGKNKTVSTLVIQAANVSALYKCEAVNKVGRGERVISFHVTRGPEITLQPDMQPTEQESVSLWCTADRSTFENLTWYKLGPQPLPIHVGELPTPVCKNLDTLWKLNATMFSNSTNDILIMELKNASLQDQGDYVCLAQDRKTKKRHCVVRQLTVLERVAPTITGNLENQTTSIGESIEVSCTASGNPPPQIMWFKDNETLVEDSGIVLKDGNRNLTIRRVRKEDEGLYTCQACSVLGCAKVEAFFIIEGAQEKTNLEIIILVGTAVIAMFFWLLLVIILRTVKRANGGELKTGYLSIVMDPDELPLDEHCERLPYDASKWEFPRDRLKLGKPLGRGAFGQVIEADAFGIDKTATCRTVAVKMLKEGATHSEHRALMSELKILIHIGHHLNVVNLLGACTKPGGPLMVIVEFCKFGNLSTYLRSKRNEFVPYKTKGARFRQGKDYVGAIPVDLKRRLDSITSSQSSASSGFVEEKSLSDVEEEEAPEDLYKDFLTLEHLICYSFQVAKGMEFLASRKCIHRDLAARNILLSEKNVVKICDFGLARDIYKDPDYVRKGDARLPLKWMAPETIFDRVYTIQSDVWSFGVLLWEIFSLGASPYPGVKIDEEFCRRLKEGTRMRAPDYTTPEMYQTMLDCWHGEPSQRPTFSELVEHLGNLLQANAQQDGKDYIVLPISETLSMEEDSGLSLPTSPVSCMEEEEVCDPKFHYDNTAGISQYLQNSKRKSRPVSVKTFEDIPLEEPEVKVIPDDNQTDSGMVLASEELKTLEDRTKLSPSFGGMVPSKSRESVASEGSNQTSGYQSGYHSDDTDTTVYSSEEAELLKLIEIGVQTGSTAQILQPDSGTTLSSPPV
Sequence of Mitogen-activated protein kinase 10 (Homo sapiens) (P53779 whole entry): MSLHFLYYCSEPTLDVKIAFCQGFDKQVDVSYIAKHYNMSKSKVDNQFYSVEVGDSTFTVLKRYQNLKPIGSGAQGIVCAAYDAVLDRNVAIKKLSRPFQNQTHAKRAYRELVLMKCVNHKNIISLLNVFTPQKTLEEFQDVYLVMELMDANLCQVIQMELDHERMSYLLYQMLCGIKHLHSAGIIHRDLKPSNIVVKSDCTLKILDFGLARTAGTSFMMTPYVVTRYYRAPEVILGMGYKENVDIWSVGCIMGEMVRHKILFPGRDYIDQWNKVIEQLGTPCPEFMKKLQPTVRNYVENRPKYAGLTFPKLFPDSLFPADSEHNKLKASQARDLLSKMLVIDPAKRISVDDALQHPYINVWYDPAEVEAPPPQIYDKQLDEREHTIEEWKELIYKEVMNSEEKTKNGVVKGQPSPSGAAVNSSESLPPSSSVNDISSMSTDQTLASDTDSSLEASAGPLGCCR
Sequence of LIM domain kinase 1 (Homo sapiens) (P53667 whole entry, looked up, the tested form may be a part): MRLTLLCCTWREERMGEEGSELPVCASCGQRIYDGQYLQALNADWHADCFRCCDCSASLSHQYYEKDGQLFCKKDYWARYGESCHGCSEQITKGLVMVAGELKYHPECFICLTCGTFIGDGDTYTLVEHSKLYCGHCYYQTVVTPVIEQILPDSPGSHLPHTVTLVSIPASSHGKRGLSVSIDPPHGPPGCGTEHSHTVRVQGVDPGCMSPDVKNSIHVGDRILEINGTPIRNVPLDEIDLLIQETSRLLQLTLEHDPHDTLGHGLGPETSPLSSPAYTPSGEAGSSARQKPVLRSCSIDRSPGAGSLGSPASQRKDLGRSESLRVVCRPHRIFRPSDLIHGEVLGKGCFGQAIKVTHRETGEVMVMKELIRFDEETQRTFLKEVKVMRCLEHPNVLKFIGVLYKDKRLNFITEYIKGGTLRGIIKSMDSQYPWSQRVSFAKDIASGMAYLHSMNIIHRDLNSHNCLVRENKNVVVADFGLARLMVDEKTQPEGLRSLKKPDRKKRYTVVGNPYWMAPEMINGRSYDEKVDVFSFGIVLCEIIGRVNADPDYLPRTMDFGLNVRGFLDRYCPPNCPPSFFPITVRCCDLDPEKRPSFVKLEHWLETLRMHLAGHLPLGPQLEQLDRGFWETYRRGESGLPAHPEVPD

O=C1NC(=O)c2c1c1c3ccccc3n3c1c1c2c2ccccc2n1C1CCC3O1
residual activity [1]: 63%
residual activity [2]: 56%
residual activity [3]: 38%
residual activity [4]: 18%

C[S+]([O-])c1ccc(-c2nc(-c3ccc(F)cc3)c(-c3ccncc3)[nH]2)cc1 (centres undefined)
residual activity [5]: 111%
residual activity [6]: 95%
residual activity [7]: 74%
residual activity [8]: 30%
residual activity [3]: 107%
residual activity [4]: 60%
residual activity [9]: 110%
residual activity [10]: 82%

N/C(=N\[N+](=O)[O-])N/N=C\c1ccc(-c2cccc([N+](=O)[O-])c2)o1
residual activity [7]: 100%
residual activity [8]: 98%
residual activity [1]: 95%
residual activity [2]: 79%
residual activity [3]: 92%
residual activity [4]: 84%

COc1cc2ncnc(Nc3ccc(OCc4ccccc4)cc3)c2cc1OC
residual activity [5]: 102%
residual activity [6]: 101%
residual activity [7]: 106%
residual activity [8]: 101%
residual activity [1]: 106%
residual activity [2]: 110%
residual activity [3]: 60%
residual activity [4]: 11%
residual activity [9]: 110%
residual activity [10]: 70%

O=C1c2ccccc2-c2nc3nnnn3nc21
residual activity [5]: 114%
residual activity [6]: 83%
residual activity [7]: 109%
residual activity [8]: 83%
residual activity [1]: 112%
residual activity [2]: 100%
residual activity [3]: 109%
residual activity [4]: 104%

O=c1[nH]c2ccccc2n1C1CCN(Cc2ccc(-c3nc4cc5[nH]cnc5cc4nc3-c3ccccc3)cc2)CC1
residual activity [5]: 110%
residual activity [6]: 86%
residual activity [7]: 104%
residual activity [8]: 101%
residual activity [1]: 105%
residual activity [2]: 69%
residual activity [3]: 107%
residual activity [4]: 90%
residual activity [9]: 115%
residual activity [10]: 97%

CCn1cnc2c(Nc3cccc(Cl)c3)nc(N[C@@H]3CCCC[C@@H]3N)nc21
residual activity [1]: 91%
residual activity [2]: 84%
residual activity [3]: 85%
residual activity [4]: 45%
residual activity [9]: 89%
residual activity [10]: 63%

O=[N+]([O-])/C=C/c1ccc2c(c1)OCO2
residual activity [5]: 120%
residual activity [6]: 102%
residual activity [7]: 99%
residual activity [8]: 103%
residual activity [1]: 88%
residual activity [2]: 92%
residual activity [3]: 101%
residual activity [4]: 85%
residual activity [9]: 114%
residual activity [10]: 97%

COc1ccc2c(c1)/C(=C/c1cnc[nH]1)C(=O)N2
residual activity [7]: 82%
residual activity [8]: 47%
residual activity [1]: 80%
residual activity [2]: 27%
residual activity [3]: 47%
residual activity [4]: 3%
residual activity [10]: 48%

COc1cc(OC)c(/C=C2\C(=O)Nc3ccccc32)c(OC)c1
residual activity [7]: 89%
residual activity [8]: 88%
residual activity [1]: 85%
residual activity [2]: 103%
residual activity [3]: 96%
residual activity [4]: 91%
residual activity [9]: 83%
residual activity [10]: 83%

c1cc(-c2cnn3cc(-c4ccc(OCCN5CCCCC5)cc4)cnc23)ccn1
residual activity [5]: 117%
residual activity [6]: 106%
residual activity [2]: 82%
residual activity [3]: 4%
residual activity [4]: 1%
residual activity [10]: 27%

CCc1nc(-c2ccc(OC)cc2)[nH]c1-c1ccncc1
residual activity [5]: 104%
residual activity [6]: 106%
residual activity [7]: 102%
residual activity [8]: 105%
residual activity [1]: 126%
residual activity [2]: 123%
residual activity [9]: 100%

CC(C)(C)c1cc(C=C(C#N)C#N)cc(Br)c1O
residual activity [5]: 116%
residual activity [6]: 110%
residual activity [7]: 103%
residual activity [8]: 114%
residual activity [2]: 54%
residual activity [3]: 107%
residual activity [4]: 83%
residual activity [9]: 111%

O=C1Nc2ccc3ncsc3c2/C1=C/c1c[nH]cn1
residual activity [5]: 63%
residual activity [6]: 22%
residual activity [7]: 71%
residual activity [8]: 16%
residual activity [1]: 20%
residual activity [2]: 20%
residual activity [3]: 2%
residual activity [4]: 0%
residual activity [9]: 55%
residual activity [10]: 10%

CC(C)[C@H](CO)Nc1nc(Nc2cccc(Cl)c2)c2ncn(C(C)C)c2n1
residual activity [7]: 90%
residual activity [8]: 97%
residual activity [4]: 58%
residual activity [9]: 98%
residual activity [10]: 90%

COc1ccc2c(c[n+](C)c3c4cc5c(cc4ccc23)OCO5)c1OC
residual activity [5]: 100%
residual activity [6]: 64%
residual activity [1]: 81%
residual activity [2]: 63%
residual activity [4]: 90%
residual activity [10]: 87%

COC(=O)[C@@]1(O)C[C@H]2O[C@]1(C)n1c3ccccc3c3c4c(c5c6ccccc6n2c5c31)C(=O)NC4
residual activity [5]: -12%
residual activity [6]: -20%
residual activity [7]: 5%
residual activity [8]: -11%
residual activity [1]: -3%
residual activity [2]: -1%
residual activity [3]: 3%
residual activity [4]: 0%
residual activity [9]: 6%
residual activity [10]: 3%
